Measured values as given in PubChem BioAssay AID1863 (Southern Research Specialized Biocontainment Screening …, 2009).
Screen size: about 300,000 compounds; about 480 (0.16%) were called active.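 The calls were made as follows: active = inhibition over 29.93%, a cutoff 3 SD above the screen mean, later confirmed by dose response; inconclusive = inhibition over 29.93% but no dose response follow-up; inactive = inhibition at most 29.93% or unconfirmed.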 The list is a sample of the results. Entries with a potency or affinity are not part of this list.

Assay: inhibitors of PhoP regulon expression, primary screen, Salmonella Typhimurium, GFP reporter (AID 1863);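 also: 0% = low Mg2+ inducing control and 100% = high Mg2+ repressing control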
Settings: S. Typhimurium PhoP-regulated promoter GFP reporter, 4 h; at 50 µM; active compounds read high

inhibition, inactive:
CO[C@H]1C=CO[C@@]2(C)Oc3c(C)c(O)c4c(O)c(c(C=NN5CCN(C6CCCC6)CC5)c(O)c4c3C2=O)NC(=O)C(C)=CC=C[C@H](C)[C@H](O)[C@@H](C)[C@@H](O)[C@@H](C)[C@H](OC(C)=O)[C@@H]1C -1.76%, CO[C@H]1C=CO[C@@]2(C)Oc3c(C)c(O)c4c(O)c(c5c(c4c3C2=O)NC2(CCN(CC(C)C)CC2)N=5)=NC(=O)C(C)=CC=C[C@H](C)[C@H](O)[C@@H](C)[C@@H](O)[C@@H](C)[C@H](OC(C)=O)[C@@H]1C -10.1%, COc1ccccc1CNC(=O)C(=O)NCC1OCCN1C(=O)c1cccs1 (centres undefined) -7.58%, CCOc1ncccc1C(=O)NCCCSc1ccccc1 4.02%, COc1ccc(Cl)cc1/C=C(\C#N)C(N)=O -5.64%, Cc1ccnc(SCCn2c(N3CCCCC3)nc3c2c(=O)[nH]c(=O)n3C)n1 2.87%, CC(=O)Nc1ccc(S(=O)(=O)NCc2cc(=O)n(C)c(=O)n2C)cc1 1.8%, CCOc1cc(C2/C(=C(/O)c3ccc(OC(C)C)cc3)C(=O)C(=O)N2CCCOC)ccc1O (centres undefined) -4.64%, CCc1cc2c3c(c1)/C(=C1/SC(N)=NC1=O)C(=O)N3C(C)(C)C=C2C 2.08%, Cc1cc(C)cc(CN2C(=O)NC3(CCCCCC3)C2=O)c1 -9.68%, Oc1ccccc1CNCc1ccccc1 4.46%, CC(NCc1ccccc1O)c1ccccc1 (centres undefined) -3.45%, CN(C)S(=O)(=O)c1cccc(NC(=O)c2ccc(S(=O)(=O)N3CCCC3)cc2)c1 -7.11%, CC(C)OCCCNc1nc2c(-c3ccccc3)nnn2c2ccccc12 -3.07%, COc1cc(NC(=O)Cn2cnc(S(=O)(=O)N3CCC(C)CC3)c2)cc(OC)c1OC -7.04%, CC[C@H]1OC(=O)[C@H](C)[C@@H](O[C@H]2C[C@@](C)(OC)[C@@H](O)[C@H](C)O2)[C@H](C)[C@@H](O[C@@H]2O[C@H](C)C[C@H](N(C)C)[C@H]2O)[C@](C)(O)C[C@@H](C)C(=NOCOCCOC)[C@H](C)[C@@H](O)[C@]1(C)O 2.91%, CC[C@H]1OC(=O)[C@H](C)[C@@H](O[C@H]2C[C@@](C)(OC)[C@@H](O)[C@H](C)O2)[C@H](C)[C@@H](O[C@@H]2O[C@H](C)C[C@H](N(C)C)[C@H]2O)[C@](C)(O)C[C@@H](C)C(=O)[C@H](C)[C@@H](O)[C@]1(C)O 6.93%, CCOC(=O)N/N=C\c1cccc(OC)c1OC/C=C/c1ccccc1 1.25%, COc1ccccc1CN1C[C@@H]2C[C@@H](c3[nH]c4c(C)cccc4c3C)N3CCC[C@@]23C1=O -4.79%, CCOc1cccc(C(=O)NNC(=O)CCC(=O)O)c1 4.57%, NC(=O)c1ccccc1OCC(=O)N1CCCc2ccccc21 -3.13%, Cc1ccc(CN2CCC(c3nc4ccc(Cl)cc4[nH]3)CC2)cc1 22.6%, Clc1ccc2nc(C3CCN(Cc4ccccc4)CC3)[nH]c2c1 18.6%, COc1ccc(Oc2ncnc3sccc23)cc1 9.87%, Cc1cc(=O)oc2cc(OCC3CC(c4ccc(Br)cc4)=NO3)ccc12 (centres undefined) -2.2%, Cc1ccc(Cl)cc1NC(=O)C1C2CCC(O2)C1C(=O)O (centres undefined) -0.09%, FC(F)(F)c1ccc(N/N=C/c2cccnc2)nc1 -0.8%, Fc1cccc(/C=N/Nc2ccccn2)c1 10.3%, CCOc1cc(C2C(C(=O)c3ccccc3)=C(C(=O)OC)Nc3nnnn32)ccc1O (centres undefined) -7.95%, CCOc1ccc(NC(=O)Cn2c(=O)oc3cc(Cl)ccc32)cc1 -5.34%, CC(O)(c1ccccc1)C(c1ccccc1)C1CCCCN1 (centres undefined) 5.86%, O[C@@H](c1cc(C(F)(F)F)nc2c(C(F)(F)F)cccc12)[C@H]1CCCCN1 9.26%, OC(c1cc(C(F)(F)F)nc2c(C(F)(F)F)cccc12)C1CCCCN1 (centres undefined) -7.43%, FC(F)(F)c1cc(-c2ccccc2)nc(NC2CCCC2)n1 2.27%, Cc1ccccc1CN1[C@@H]2c3ccccc3C[C@@H]2OCCS1(=O)=O 5.91%, Nn1c(SCC(=O)Nc2ccc3c(c2)OCO3)nncc1=O -10%, Cc1cccnc1NC(=O)c1ccc2c(c1)OCO2 5.72%, CN(Cc1cc([N+](=O)[O-])c2cccnc2c1O)C1CCCCC1 24.8%, O=[N+]([O-])c1ccc(O)c2cccnc12 4.87%, O=[N+]([O-])c1ccc(Cl)c2cccnc12 2.44%, O=[N+]([O-])c1cc([N+](=O)[O-])c2cccnc2c1Oc1ccccc1O 11.2%, O=[N+]([O-])c1ccc(O)c2ncccc12 -0.36%, O=[N+]([O-])c1cccc2c(Cl)ccnc12 -15%, Nc1nonc1C(=O)NCCNC(=O)c1cccs1 17.7%, O=C(O)C1CCN(C(=O)COc2ccc3c4c(c(=O)oc3c2)CCCC4)CC1 4.17%, COc1ccc(N2CCN(c3oc(-c4ccco4)nc3C#N)CC2)cc1 26.4%, COc1cc(S(=O)(=O)n2ccnc2)ccc1Br -8.94%, O=C(NCC1CCCO1)C(C(=O)c1ccc(F)cc1)n1ccccc1=O (centres undefined) 2.45%, COc1ccc(S(=O)(=O)n2oc(=O)cc2-c2ccccc2)cc1 -4.7%, CCN(CC)C(=S)Nc1ccc([N+](=O)[O-])cc1 3.9%, Oc1ccc(Cl)cc1CNc1ccccn1 14.1%, Oc1ccc(Cl)cc1CNn1cnnc1 18.7%, O=C(c1cc2c(=O)oc3ccccc3c2s1)N1CCOCC1 2%, CCOC(=O)NCC(C#CCN(CC)CC)N(CC)CC (centres undefined) 4.11%, O=C(O)CSc1cc(NS(=O)(=O)c2ccc(Br)cc2)c2ccccc2c1O 0.22%, O=C(O)CSc1cc(NS(=O)(=O)c2ccc(Cl)cc2)c2ccccc2c1O -5.26%, CC(C)Oc1ccc(C(=O)OC(C)C(=O)Nc2nc(-c3cccc([N+](=O)[O-])c3)cs2)cc1 (centres undefined) 3.69%, COc1ccc(CN2C3CCC2CC(NC(=O)c2cccc(F)c2)C3)cc1 (centres undefined) 5.59%, Cc1ccc(C23CC4CC(CC(CN)(C4)C2)C3)cc1 26.1%, NCC12CC3CC(C1)CC(c1ccc(Cl)cc1)(C3)C2 10.5%, CCOC(=O)N1CCN(C(=O)c2ccc(NS(C)(=O)=O)cc2)CC1 12.6%, O=C(NCCc1ccccc1)c1ccc(-c2ccc(F)cc2)o1 0.73%, CCSc1nc(N2CCOCC2)c2ccccc2n1 -4.32%, COc1cc(NC(=O)Cn2ccsc2=N)c(C)cc1[N+](=O)[O-] 0.16%, CCc1ccc2[nH]c3nc(N/N=C/c4cccc(O)c4)nnc3c2c1 1.71%, Oc1ccc(/C=N\Nc2nncc(-c3ccccc3)n2)cc1 1.9%, CC(=O)N/N=C/c1c(C)[nH]n(-c2ccccc2)c1=O 3.32%, COc1ccc(S(=O)(=O)NCC(=O)N(CC(=O)NCc2ccco2)Cc2ccc(F)cc2)cc1 6.01%, Oc1ccccc1Nc1ccccn1 0.2%, c1ccc(Nc2ccccn2)nc1 -3.66%, CCCc1[nH]nc2c1C(c1ccc(OC)c(Cn3nnc4ccccc43)c1)C(C#N)=C(N)O2 (centres undefined) 6.36%, CC(C)(C)OC(=O)N1CCN(C(=O)c2[nH]cnc2C(=O)N[C@@H](Cc2ccccc2)C(=O)OCc2ccccc2)CC1 7.86%, COc1ccc(OC)c(N2C(N)=NC(N)=NC23CCCC3)c1 -1.52%, O=C(Nc1nnc(-c2cccs2)o1)c1cccc(C(F)(F)F)c1 -1.86%, COc1cccc(C(=O)Nc2nnc(-c3cccs3)o2)c1 8.85%, CCn1c(=N)n(CC(=O)c2ccc(Br)s2)c2ccccc21 9.45%, N=c1n(CC(=O)c2cccs2)c2ccccc2n1Cc1ccccc1 -1.64%, Cc1nc2ccc(S(=O)(=O)NCC(=O)Nc3cccc(F)c3)cc2s1 0.67%, Nc1c(Cl)ncnc1N/N=C/c1ccncc1 -8.59%, Nc1c(Cl)ncnc1N/N=C/c1ccc2ccccc2n1 -18.8%, Cc1cc(CNC(=O)C2CCC(=O)N(Cc3cccc(C(F)(F)F)c3)C2)no1 (centres undefined) 8.7%, Cn1c(=O)c(=O)n(C)c2cc(S(=O)(=O)N3CCN(c4cccc(C(F)(F)F)c4)CC3)ccc21 -8.38%, COc1cccc(N(CC(=O)NC(C)c2ccccc2)S(C)(=O)=O)c1 (centres undefined) -3.79%, Nc1nnc(CC(=O)N/N=C/c2ccccc2OCc2ccccc2F)s1 2.44%, CSCC[C@H](NC(=O)Nc1ccc(S(N)(=O)=O)cc1)C(=O)O -5.86%, COC(=O)[C@H](CCSC)NC(=O)Nc1ccc(C)cc1 -5.05%, COc1cccc(OCc2cc(C(=O)N3CCN(c4ccccc4O)CC3)no2)c1 8.64%, CCOc1ccc(C(=O)C(CCC(CN(C)C)C(=O)c2ccc(OCC)cc2)CN(C)C)cc1 (centres undefined) 17.1%, CCCOc1ccc(C(=O)O)cc1 -6.14%
